Mtb BioA inh: blocks M. tuberculosis BioA enzyme activity; AID 602481; 0.096% of 360,000 active; inhibition, % at 9.99 µM; purified M. tuberculosis BioA enzyme, plate reader; in the data active = inhibition above about 40%
BH1578 lux ind: quorum light induction in luxS cqsA deficient V. cholerae. activation, % at 18.7 µM. V. cholerae BH1578 lux reporter, luminescence, 6 h. 0.16% of 350,000 active; in the data active = activation mostly above about 9.7%, no sharp cut-off
Y pestis TopoI: blocks Yersinia pestis topoisomerase I activity | Y. pestis Topo-I cleavage product accumulation, plate reader | activity, % at 10 µM | 0.064% of 360,000 active; in the data active = activity above about 50%, passing the limit was not always enough
TcdB GH inh: inhibitors of Clostridioides difficile toxin B glycohydrolase; P18177; TcdB glycohydrolase enzymatic assay, plate reader; inhibition, % at 9.99 µM; 0.24% of 350,000 active; in the data active = inhibition above about 10%
VHR inh abs: inhibitors of human VHR1 phosphatase (DUSP3). 0.52% of 290,000 active. P51452. inhibition, % at 13.3 µM. AID 1654. recombinant VHR phosphatase, pNPP absorbance; in the data active = inhibition above about 50%
Target sequence (P51452 whole entry, looked up): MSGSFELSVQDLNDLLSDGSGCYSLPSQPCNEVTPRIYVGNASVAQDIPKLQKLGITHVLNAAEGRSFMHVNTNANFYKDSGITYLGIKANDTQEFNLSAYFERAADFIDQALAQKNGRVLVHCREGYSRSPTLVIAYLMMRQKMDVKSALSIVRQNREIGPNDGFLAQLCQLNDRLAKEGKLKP
Numbers stand for hits; i = inactive; nt = no result shown. Sampled rows, rich in hits. Any-hit rate of the full collection: about 0.73%.

SMILES | Mtb BioA inh | BH1578 lux ind | Y pestis TopoI | TcdB GH inh | VHR inh abs
COc1ccccc1C(=O)Nc1ccc2c(c1)OC[C@H](C)NC[C@H](C)[C@H](OC)CN(C)C2=O | i | nt | nt | i | nt
Cc1csc(CN(C)C(=O)C2CCC(=O)N(Cc3ccc(Cl)cc3)C2)n1 (stereo not drawn) | i | i | i | i | i
CN1C(=O)CSc2ccc(NC(=O)N3CCc4ccccc43)cc21 | i | i | i | 16 | i
N#Cc1ccc(-c2ccc3c(c2)[C@H]2[C@H](CCN2C(=O)c2ccc(F)cc2)[C@H](CO)N3)cc1 | i | nt | nt | nt | nt
COc1cc2c(ccc3cc(OC)c(OC)c(O)c32)cc1O | i | i | i | i | 53
CNC(=O)C[C@@H]1CC[C@H]2[C@@H](COC[C@H](O)CN2C(=O)Nc2ccc(Cl)c(Cl)c2)O1 | i | nt | nt | i | nt
O=C(N[C@H]1CC[C@@H](CCn2cc(C3(O)CCCC3)nn2)O[C@@H]1CO)C1CCCCC1 | i | nt | nt | i | nt
NC(=O)CC(NC(=O)c1ccccc1)c1ccc(NCCc2ccc(F)cc2)c([N+](=O)[O-])c1 (stereo not drawn) | i | i | i | 10 | i
COc1ccc(-c2cn(CC[C@@H]3CC[C@H](NC(=O)NC(C)C)[C@H](CO)O3)nn2)cc1 | i | nt | nt | i | nt
Cc1ccc(-c2c(C(=O)N/N=C/c3ccc4c(c3)OCO4)nnn2-c2nonc2N)cc1 | i | i | 58 | i | i
Cc1cccc(OCC(=O)Nc2cc(NC(=O)COc3cccc(C)c3)cc(C(=O)O)c2)c1 | i | i | i | i | i
O=C(C[C@H]1C[C@H]2c3cc(NC(=O)C4CCC4)ccc3O[C@H]2[C@@H](CO)O1)NCc1ccncc1 | i | nt | nt | i | nt
CCNC(=O)C[C@H]1CC[C@@H]2[C@@H](COc3ccc(NC(C)=O)cc3C(=O)N2C)O1 | i | nt | nt | 25 | nt
COc1ccc(-c2nc(CS(=O)CC(=O)NCCCN3CCOCC3)c(C)o2)cc1OC (stereo not drawn) | i | i | i | i | 56.7
O=C(CN1C(=O)COc2ccccc21)NCCN1CCCC1 | i | i | i | i | 50
C[C@H]1CN([C@@H](C)CO)C(=O)Cc2cc(NC(=O)Nc3ccccc3)ccc2O[C@H]1CN(C)C(=O)Nc1ccc2c(c1)OCO2 | nt | nt | nt | i | nt
O=C(c1cn(-c2ccccc2)nc1-c1ccncc1)n1nnc2ccccc21 | i | i | i | 100 | nt
CCOC(=O)C1=C(C)NC(=O)NC1c1ccc(-c2ccc(F)cc2)o1 (stereo not drawn) | nt | i | i | i | 52
O=C(CSc1ccc2nnc(CCNC(=O)c3ccccc3)n2n1)NCc1ccccc1 | i | i | i | i | i
O=C(CCc1ccccc1)Nc1ncn[nH]1 | i | i | i | nt | 52.7
CC(C)CN(C(=O)COC(=O)c1cc(=O)[nH]c2ccccc12)c1c(N)n(Cc2ccccc2)c(=O)[nH]c1=O | i | i | i | i | nt
CC(C)=CC(=O)Nc1nnc(-c2cccnc2)s1 | i | i | i | nt | 53
Cn1nc(-c2ccc(C(=O)NCC3CCCO3)cc2)c2ccccc2c1=O (stereo not drawn) | i | i | i | nt | i
COCC#Cc1ccc([C@@H]2[C@@H](C#N)N(C(=O)NC3CCCC3)[C@@H]2CO)cc1 | i | nt | nt | i | nt
C/C(Cl)=C/CSc1nnc2n(N)c(=O)c3ccccc3n12 | nt | 33 | i | nt | i
SMILES | Mtb BioA inh | BH1578 lux ind | Y pestis TopoI | TcdB GH inh | VHR inh abs
COc1ccc(CN(C)C[C@H]2Oc3ccc(NS(C)(=O)=O)cc3C(=O)N([C@@H](C)CO)C[C@H]2C)cc1 | i | nt | nt | i | nt
CCNC(=O)C[C@H]1CC[C@H]2[C@@H](COc3ccc(NC(C)=O)cc3C(=O)N2C)O1 | i | nt | nt | i | nt
CCCC(=O)Nc1ccc2c(c1)OC[C@@H](C)N(Cc1ccccc1F)C[C@H](C)[C@H](OC)CN(C)C2=O | i | nt | nt | i | nt
Cc1ccc(Nc2nc(N3CCOCC3)nc(N3CCOCC3)n2)cc1 | i | i | i | nt | 50.8
Cc1ccc(C(=O)NCCC(=O)NCc2ccco2)cc1 | i | i | i | i | 53.5
Cc1cc(C)n2nc(SCC(=O)N3CCC4(CC3)OCCO4)nc2n1 | i | i | i | nt | i
COc1ccc(-c2nc(CN3CCC(C(=O)N4CCOCC4)CC3)c(C)o2)cc1C | i | i | i | i | 56.8
CCOC(=O)C(C)(C)Oc1ccc(Cl)cc1 | i | i | i | i | nt
Cc1ccc(C(=O)NCCc2nnc3ccc(SCC(=O)NCc4ccc(F)cc4)nn23)cc1 | i | i | i | i | 57
CSc1cccc(NC(=O)CCc2ccccc2)c1 | nt | i | i | 10.6 | i
C[C@H](CO)N1C[C@H](C)[C@H](CN(C)C(=O)c2ccc(F)cc2)Oc2ncc(C#C[C@@H](C)O)cc2C1=O | i | nt | nt | i | nt
Cc1csc(CN(C)C(=O)C2CCC(=O)N(CCN(C)C)C2)n1 (stereo not drawn) | i | i | i | i | 60
O=C(COC(=O)/C=C/c1ccccc1)Nc1cccnc1Cl | i | i | i | i | nt
C[C@@H]1CN([C@H](C)CO)C(=O)c2cc(NC(=O)Nc3ccc(F)cc3)ccc2O[C@@H](C)CCCCO[C@@H]1CN(C)Cc1ccncc1 | i | nt | nt | nt | nt
O=C(c1cccc(F)c1)N1CC[C@@H]2[C@H]1c1cc(-c3ccccc3)ccc1N[C@@H]2CO | nt | nt | nt | i | nt
CCNC(=O)C[C@H]1CC[C@@H]2[C@H](COc3ccc(NC(C)=O)cc3C(=O)N2C)O1 | i | nt | nt | 12 | nt
COc1ccc2c3c([nH]c2c1)[C@@H](CO)N(CC1CC1)CC31CCN(C(=O)NC2CCCC2)CC1 | nt | nt | nt | i | nt
O=C(O)c1ccc2cc[nH]c2c1 | i | nt | i | nt | 54
S=c1[nH]nc(-c2cc(-c3ccccc3)n[nH]2)n1/N=C/c1cccc(Cl)c1 | nt | i | i | i | 50
Nc1nonc1-n1nnc(C(=O)N/N=C/c2cccc(F)c2)c1CN1CCCCCC1 | i | i | i | i | nt
Cc1ccc(S(=O)(=O)Nc2ccc3c(c2)CC(=O)N([C@@H](C)CO)C[C@H](C)[C@@H](CN(C)Cc2ccc4c(c2)OCO4)O3)cc1 | i | nt | nt | i | nt
Cc1nc(N)nc(N)c1Oc1ccc(Cl)cc1 | i | 525.6 | i | i | nt
O=C(N/N=C/c1ccc[nH]1)c1ccccc1OCc1ccccc1Cl | nt | i | i | i | 57
CCCNC(=O)C[C@H]1CC[C@@H]2[C@@H](COc3ccc(NC(=O)c4ccc5c(c4)OCO5)cc3C(=O)N2C)O1 | i | nt | nt | 12 | nt
C=CCOc1cccc(CNc2ccc3[nH]c(=O)[nH]c3c2)c1 | i | i | i | 23.9 | i
SMILES | Mtb BioA inh | BH1578 lux ind | Y pestis TopoI | TcdB GH inh | VHR inh abs
CC(C)Cc1cc(C(=O)N2CCCC(CO)(Cc3ccc(F)cc3)C2)no1 (stereo not drawn) | nt | i | i | 10.6 | i
Cn1ncc(Br)c1C(=O)N/N=C/c1cccc(OC2CSC2)c1 | nt | i | i | 31 | i
CN(C)CC#Cc1ccc([C@@H]2[C@@H](CO)N3C(=O)CN(C(=O)Cc4cccnc4)C[C@H]23)cc1 | nt | nt | nt | i | nt
CO[C@@H]1CN(C)C(=O)c2cc(NS(=O)(=O)c3ccc(C)cc3)ccc2OC[C@H](C)NC[C@@H]1C | i | nt | nt | i | nt
CO[C@@H]1CN(C)C(=O)c2cc(NC(=O)C3CC3)ccc2OC[C@H](C)N(C(=O)Cc2ccccn2)C[C@@H]1C | i | nt | nt | i | nt
O=C(c1ccccc1)c1coc2ccc(O)c(Cl)c12 | i | i | i | 12 | i
CC(C)CN(C(=O)COC(=O)c1c2c(nc3ccccc13)CCC2)c1c(N)n(Cc2ccccc2)c(=O)[nH]c1=O | i | i | 60 | i | i
